Data published in the supplement of paper PMC11732987, “Enantioselective OTUD7B fragment discovery through chemoproteomics screening and high-throughput optimisation” (Communications Chemistry, 2025).

Tests used:
Test in all cases: log2 ratio of Biotin-Ahx-Ub-VS probe labelling (fragment/DMSO); higher = less target engagement (more negative = stronger competition), active = hit call of the paper (q ≤ 0.05, log2 ratio ≤ -1)
Settings in all cases: compound concentration: 200 uM; treatment time: 3 h
[1] = biological target: USP34 (UniProt Q70CQ2)
Chain of USP34 (Q70CQ2 whole entry, the tested form may be a part): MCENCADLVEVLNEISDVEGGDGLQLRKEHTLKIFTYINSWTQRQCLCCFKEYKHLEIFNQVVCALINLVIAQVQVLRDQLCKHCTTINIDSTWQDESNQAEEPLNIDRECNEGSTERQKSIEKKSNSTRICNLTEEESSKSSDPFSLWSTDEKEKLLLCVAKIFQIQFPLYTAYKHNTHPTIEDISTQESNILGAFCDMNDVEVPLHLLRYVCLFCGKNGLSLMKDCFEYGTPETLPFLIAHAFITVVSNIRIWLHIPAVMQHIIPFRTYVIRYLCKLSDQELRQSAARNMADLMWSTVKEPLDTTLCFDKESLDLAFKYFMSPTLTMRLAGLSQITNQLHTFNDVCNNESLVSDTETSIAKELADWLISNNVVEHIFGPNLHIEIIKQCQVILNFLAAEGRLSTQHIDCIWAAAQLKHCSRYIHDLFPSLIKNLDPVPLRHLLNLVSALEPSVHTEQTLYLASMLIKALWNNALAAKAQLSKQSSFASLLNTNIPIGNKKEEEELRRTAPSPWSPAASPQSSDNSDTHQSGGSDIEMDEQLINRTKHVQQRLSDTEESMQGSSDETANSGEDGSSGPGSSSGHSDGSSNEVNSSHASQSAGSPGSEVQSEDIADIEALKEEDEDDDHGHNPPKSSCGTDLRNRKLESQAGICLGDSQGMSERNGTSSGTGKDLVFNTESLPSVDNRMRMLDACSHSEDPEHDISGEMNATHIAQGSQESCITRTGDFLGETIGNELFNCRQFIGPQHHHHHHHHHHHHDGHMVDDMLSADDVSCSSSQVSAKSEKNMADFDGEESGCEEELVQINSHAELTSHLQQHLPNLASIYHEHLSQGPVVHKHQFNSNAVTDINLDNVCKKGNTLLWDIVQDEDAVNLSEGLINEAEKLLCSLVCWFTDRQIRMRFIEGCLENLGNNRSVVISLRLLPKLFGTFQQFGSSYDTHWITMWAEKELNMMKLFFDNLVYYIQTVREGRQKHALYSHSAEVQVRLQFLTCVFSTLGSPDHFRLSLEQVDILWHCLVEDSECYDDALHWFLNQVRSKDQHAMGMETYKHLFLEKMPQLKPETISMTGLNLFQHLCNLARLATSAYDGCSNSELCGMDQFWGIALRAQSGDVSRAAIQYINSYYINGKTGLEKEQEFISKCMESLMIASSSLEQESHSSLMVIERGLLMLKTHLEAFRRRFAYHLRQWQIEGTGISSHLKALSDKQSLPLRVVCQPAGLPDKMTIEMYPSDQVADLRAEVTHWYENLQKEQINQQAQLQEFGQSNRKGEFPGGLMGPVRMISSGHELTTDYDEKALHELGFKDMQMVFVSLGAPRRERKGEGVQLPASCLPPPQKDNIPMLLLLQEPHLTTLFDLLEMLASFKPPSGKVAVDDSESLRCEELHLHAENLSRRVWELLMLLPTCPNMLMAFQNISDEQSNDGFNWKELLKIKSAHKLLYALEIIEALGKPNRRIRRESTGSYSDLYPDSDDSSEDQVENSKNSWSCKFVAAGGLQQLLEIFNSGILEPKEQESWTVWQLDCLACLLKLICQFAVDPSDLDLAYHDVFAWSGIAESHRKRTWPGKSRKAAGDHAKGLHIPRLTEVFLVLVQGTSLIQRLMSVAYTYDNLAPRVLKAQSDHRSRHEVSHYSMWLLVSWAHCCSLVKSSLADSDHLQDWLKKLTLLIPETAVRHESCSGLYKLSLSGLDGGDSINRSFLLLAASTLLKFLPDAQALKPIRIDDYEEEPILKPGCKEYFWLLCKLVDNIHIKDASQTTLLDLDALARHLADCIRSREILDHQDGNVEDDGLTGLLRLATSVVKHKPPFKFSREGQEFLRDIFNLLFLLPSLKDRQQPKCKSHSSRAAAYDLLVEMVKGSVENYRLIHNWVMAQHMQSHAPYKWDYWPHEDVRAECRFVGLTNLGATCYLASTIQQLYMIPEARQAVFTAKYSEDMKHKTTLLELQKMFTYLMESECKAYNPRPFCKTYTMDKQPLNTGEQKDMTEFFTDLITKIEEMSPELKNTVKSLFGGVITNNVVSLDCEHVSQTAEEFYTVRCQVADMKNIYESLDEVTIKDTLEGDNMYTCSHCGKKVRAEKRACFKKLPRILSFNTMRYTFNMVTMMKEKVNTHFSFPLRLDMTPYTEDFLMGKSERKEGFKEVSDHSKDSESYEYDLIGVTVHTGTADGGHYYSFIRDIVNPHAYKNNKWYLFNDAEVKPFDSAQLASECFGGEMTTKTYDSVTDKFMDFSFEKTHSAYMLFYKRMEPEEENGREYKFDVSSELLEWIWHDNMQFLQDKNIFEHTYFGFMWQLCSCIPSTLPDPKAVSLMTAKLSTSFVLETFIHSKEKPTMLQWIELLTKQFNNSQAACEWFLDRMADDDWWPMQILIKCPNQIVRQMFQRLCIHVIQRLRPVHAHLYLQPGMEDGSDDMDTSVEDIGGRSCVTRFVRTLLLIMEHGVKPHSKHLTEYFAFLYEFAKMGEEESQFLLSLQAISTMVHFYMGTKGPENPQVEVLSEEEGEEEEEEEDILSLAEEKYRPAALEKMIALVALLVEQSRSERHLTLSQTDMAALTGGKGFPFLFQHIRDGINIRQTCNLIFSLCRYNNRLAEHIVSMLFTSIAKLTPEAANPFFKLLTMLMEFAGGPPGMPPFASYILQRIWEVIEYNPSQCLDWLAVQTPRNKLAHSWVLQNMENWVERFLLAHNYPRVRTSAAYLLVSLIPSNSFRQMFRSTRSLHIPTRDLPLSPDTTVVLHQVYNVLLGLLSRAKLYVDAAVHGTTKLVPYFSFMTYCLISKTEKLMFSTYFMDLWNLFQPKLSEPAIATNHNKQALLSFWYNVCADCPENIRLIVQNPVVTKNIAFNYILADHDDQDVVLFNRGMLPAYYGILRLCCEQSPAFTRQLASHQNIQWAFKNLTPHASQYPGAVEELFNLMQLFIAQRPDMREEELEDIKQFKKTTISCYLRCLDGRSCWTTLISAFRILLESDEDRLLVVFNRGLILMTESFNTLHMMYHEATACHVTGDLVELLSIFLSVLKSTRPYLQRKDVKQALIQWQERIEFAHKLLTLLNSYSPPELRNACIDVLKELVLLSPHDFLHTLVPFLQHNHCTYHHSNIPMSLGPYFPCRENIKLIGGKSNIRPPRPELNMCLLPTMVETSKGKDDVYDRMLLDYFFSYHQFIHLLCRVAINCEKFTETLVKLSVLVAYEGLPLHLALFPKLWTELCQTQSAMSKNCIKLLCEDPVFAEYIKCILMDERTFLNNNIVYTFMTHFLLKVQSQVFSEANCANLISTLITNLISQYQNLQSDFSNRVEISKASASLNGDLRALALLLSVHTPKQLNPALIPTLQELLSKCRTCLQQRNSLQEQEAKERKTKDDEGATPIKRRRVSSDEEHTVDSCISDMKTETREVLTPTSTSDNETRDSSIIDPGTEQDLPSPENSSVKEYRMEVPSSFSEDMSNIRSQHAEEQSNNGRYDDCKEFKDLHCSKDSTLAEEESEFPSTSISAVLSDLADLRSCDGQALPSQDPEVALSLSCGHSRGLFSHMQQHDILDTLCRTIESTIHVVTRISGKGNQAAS
In short: (§1)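 Labelled DUBs from HEK293T lysate were NeutrAvidin-enriched, digested with LysC and trypsin, and run by diaPASEF LC-MS/MS. Before that, each 495 µg sample in Tris/CHAPS/IGEPAL buffer with protease inhibitors was treated in triplicate with fragment at 200 µM or vehicle for 3 h, then with Biotin-Ahx-Ub-VS at 0.5 µM final for 1 h. Values are average log2 ratios of fragment over vehicle by unpaired t-test, based on global-median-normalised Spectronaut label-free quantities from proteins with ≥2 unique peptides.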

[2] = biological target: T1, USP36 (UniProt Q9P275)
T1 sequence (whole entry): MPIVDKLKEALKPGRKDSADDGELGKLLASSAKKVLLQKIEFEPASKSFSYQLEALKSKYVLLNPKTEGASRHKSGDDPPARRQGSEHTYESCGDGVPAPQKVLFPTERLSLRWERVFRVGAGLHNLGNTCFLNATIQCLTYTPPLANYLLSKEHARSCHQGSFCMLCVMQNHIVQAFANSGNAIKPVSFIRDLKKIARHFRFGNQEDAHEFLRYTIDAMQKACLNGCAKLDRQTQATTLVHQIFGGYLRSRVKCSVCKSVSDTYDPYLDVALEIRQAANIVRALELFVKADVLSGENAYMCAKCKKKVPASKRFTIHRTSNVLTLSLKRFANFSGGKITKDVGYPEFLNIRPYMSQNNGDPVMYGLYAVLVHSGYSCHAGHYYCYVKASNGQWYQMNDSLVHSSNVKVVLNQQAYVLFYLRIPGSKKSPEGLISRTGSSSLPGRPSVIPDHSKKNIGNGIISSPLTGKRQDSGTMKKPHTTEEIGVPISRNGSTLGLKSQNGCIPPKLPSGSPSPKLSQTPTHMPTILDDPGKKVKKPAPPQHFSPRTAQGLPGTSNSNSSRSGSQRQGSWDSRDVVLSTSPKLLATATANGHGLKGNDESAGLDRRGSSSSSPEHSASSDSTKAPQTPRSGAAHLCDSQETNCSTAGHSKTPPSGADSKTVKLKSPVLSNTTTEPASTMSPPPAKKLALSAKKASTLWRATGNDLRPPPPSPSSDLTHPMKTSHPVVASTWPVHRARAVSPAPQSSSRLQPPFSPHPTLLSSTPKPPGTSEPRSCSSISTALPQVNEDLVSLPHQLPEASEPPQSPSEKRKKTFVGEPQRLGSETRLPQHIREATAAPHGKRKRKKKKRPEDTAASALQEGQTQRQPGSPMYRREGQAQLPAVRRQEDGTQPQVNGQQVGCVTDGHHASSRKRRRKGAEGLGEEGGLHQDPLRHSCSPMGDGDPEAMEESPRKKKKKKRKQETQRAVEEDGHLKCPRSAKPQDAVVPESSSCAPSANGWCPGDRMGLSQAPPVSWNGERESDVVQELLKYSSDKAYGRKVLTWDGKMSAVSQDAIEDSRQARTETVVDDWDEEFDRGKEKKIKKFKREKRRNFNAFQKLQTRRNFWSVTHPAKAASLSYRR
In short: as §1

[3] = biological target: T2, USP38 (UniProt Q8NB14)
T2 sequence (whole entry): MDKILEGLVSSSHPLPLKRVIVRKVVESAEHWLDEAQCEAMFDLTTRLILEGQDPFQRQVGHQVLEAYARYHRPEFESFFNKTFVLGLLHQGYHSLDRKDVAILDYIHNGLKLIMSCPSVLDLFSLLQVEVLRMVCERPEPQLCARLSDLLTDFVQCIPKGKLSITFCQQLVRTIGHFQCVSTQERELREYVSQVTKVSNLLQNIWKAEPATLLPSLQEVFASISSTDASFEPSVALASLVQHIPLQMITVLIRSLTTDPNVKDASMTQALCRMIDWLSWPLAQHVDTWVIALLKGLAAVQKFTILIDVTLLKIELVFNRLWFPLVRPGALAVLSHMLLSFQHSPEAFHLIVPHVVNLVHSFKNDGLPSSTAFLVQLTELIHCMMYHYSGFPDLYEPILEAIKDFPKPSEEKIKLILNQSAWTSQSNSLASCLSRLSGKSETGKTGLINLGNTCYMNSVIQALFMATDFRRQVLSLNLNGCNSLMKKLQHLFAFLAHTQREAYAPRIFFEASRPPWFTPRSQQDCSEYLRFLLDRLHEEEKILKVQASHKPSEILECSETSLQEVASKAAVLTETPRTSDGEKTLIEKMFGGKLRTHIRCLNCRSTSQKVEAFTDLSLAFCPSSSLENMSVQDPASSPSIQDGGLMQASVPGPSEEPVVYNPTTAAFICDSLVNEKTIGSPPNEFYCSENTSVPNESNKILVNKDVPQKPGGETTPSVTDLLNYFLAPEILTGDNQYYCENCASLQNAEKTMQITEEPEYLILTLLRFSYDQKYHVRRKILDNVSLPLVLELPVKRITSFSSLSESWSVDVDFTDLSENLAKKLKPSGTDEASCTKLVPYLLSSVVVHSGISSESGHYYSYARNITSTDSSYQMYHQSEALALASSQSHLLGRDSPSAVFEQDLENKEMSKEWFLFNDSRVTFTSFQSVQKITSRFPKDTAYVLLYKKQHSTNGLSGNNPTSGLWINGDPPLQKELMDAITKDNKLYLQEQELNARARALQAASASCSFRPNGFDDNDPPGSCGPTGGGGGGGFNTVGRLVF
In short: as §1

[4] = biological target: T3, USP39 (UniProt Q53GS9)
T3 sequence (whole entry): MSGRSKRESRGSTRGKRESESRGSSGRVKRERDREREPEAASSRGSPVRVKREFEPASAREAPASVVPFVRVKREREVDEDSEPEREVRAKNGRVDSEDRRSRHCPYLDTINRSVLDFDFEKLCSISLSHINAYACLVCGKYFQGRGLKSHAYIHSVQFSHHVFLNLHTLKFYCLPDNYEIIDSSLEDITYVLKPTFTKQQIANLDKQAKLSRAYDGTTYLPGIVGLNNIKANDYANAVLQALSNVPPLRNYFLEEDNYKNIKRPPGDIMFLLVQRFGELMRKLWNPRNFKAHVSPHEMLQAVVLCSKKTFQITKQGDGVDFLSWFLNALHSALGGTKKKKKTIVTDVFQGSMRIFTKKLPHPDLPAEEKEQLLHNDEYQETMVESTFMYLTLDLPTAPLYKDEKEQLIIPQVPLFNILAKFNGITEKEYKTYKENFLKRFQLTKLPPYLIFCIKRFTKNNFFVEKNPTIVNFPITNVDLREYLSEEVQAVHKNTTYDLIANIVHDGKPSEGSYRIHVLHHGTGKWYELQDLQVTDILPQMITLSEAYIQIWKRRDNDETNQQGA
In short: as §1

[5] = biological target: T4, USP4 (UniProt Q13107)
T4 sequence (whole entry): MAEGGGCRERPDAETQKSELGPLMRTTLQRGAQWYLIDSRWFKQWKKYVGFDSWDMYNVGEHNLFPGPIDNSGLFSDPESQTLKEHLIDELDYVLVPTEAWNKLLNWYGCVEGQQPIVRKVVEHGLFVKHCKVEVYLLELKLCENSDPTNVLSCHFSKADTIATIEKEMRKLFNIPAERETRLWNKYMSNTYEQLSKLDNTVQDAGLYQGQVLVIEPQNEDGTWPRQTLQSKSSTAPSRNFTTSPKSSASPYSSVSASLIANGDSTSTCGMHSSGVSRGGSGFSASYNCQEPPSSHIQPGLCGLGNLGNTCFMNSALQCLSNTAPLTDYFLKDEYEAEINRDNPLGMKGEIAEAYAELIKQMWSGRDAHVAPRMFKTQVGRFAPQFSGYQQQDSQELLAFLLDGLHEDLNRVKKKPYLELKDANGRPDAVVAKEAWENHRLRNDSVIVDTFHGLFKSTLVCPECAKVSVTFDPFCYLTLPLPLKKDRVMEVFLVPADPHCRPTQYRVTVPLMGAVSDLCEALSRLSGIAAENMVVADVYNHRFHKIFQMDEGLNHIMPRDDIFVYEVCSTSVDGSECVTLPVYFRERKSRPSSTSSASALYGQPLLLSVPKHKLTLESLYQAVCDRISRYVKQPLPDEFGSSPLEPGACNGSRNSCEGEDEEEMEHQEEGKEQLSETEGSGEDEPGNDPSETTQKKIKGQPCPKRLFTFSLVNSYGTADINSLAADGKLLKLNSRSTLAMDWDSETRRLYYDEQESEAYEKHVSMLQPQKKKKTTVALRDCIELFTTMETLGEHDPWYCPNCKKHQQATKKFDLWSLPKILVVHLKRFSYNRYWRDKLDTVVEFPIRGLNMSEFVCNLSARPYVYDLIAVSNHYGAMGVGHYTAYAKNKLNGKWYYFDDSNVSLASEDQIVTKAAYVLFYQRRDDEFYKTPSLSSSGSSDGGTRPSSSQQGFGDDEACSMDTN
In short: as §1

Measured: log2 ratio of Biotin-Ahx-Ub-VS probe labelling

C#Cc1cccc(NC(=O)CCl)c1
inactive: [1] -0.135 | [2] -0.00355 | [3] -0.119 | [4] 0.046 | [5] 0.0482
